The full ranking holds about 81,000 sequences; the median of “one-hybrid fitness for binding parS DNA” is about -0.17, and the highest 2% start at about 0.51. Many of the other results were omitted from the sample, so the highest values are more common in it than they were.
B1: Caulobacter ParB omega fusion; a variant is named by its letters at X, in order, B8GW30 (parent)
chain: MESVVVGEPGMSEGRRGLGRGLSALLGEVDAAPAQAPGEQLGGSREAPIEILQRNPDQPRRTFREEDLEDLSNSIREKGVLQPILVRPSPDTAGEYQIVAGERAWRAAQRAGLKTVPIMVRELDDLAVLEIGIIENVQRADLNVLEEALSYKVLMEKFERTQENIAQTIGKSXSHVANXMRLLXLPDEVQSYLVSGELTAXHARAIAAAADPVALAKQIIEGGLSVRETEALARKAPNLSAGKSKGGRPPRVKDTDTQALESDLSSVLGLDVSIDHRGSTGTLTITYATLEQLDDLCNRLTRGI

Variants of: B1
Assay: one-hybrid fitness for binding parS DNA (scaled: cognate 1, non-cognate 0); higher = stronger binding
Conditions: with parS DNA site
In short: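 Pre- and post-selection plasmids were Illumina-sequenced, three replicate libraries were pooled, and any variant with under 10 reads was removed. The libraries were Caulobacter ParB with four specificity codons randomised, selected in E. coli USO through a HIS3 reporter whose site is 19 bp from the promoter. Cells grew 48 hours at 37°C on M9 without histidine, with 0.1 mM IPTG and 5 mM 3-AT. Fitness is the log change in variant-to-wild-type read ratio, rescaled against cognate and non-cognate.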

| Variant | one-hybrid fitness for binding parS DNA |
| --- | --- |
| MFMG | ≤ 0.2 |
| RFCF | ≤ 0.2 |
| TLGM | ≤ 0.2 |
| RKGR | ≤ 0.2 |
| RMGL | ≤ 0.2 |
| RMGC | 0.952 |
| RPGC | ≤ 0.2 |
| RKGC | 0.827 |
| RSGC | 0.956 |
| RKGF | ≤ 0.2 |
| RCGC | 0.97 |
| RSGP | ≤ 0.2 |
| RSGH | 0.208 |
| RDGC | ≤ 0.2 |
| RMGM | 0.315 |
| QVMA | ≤ 0.2 |
| QTTD | ≤ 0.2 |
| LGCG | ≤ 0.2 |
| PLWY | ≤ 0.2 |
| QQVF | ≤ 0.2 |
| HPKR | ≤ 0.2 |
| DNQS | ≤ 0.2 |
| YLEP | ≤ 0.2 |
| MTEN | ≤ 0.2 |

| Variant | one-hybrid fitness for binding parS DNA |
| --- | --- |
| RHGY | 0.429 |
| RLGK | ≤ 0.2 |
| RHGC | 0.896 |
| RAGY | 0.473 |
| RAGF | 0.247 |
| RLGM | 0.352 |
| RRGQ | ≤ 0.2 |
| RRGC | 0.593 |
| RRGR | ≤ 0.2 |
| RAGC | 0.968 |
| RHGK | ≤ 0.2 |
| RLGC | 0.97 |
| DSNT | ≤ 0.2 |
| KDLS | ≤ 0.2 |
| GQVC | ≤ 0.2 |
| YDLG | ≤ 0.2 |
| KTAM | ≤ 0.2 |
| RIGC | 0.955 |
| RFGC | 0.882 |
| NFGC | ≤ 0.2 |
| RIGM | 0.268 |
| RFGR | ≤ 0.2 |
| RIGF | 0.234 |
| NLSL | ≤ 0.2 |

| Variant | one-hybrid fitness for binding parS DNA |
| --- | --- |
| LPEL | ≤ 0.2 |
| PHQK | ≤ 0.2 |
| LEDW | ≤ 0.2 |
| EWQP | ≤ 0.2 |
| ATNC | ≤ 0.2 |
| RHHH | ≤ 0.2 |
| RIHP | ≤ 0.2 |
| RIHH | ≤ 0.2 |
| RIHT | 0.936 |
| RCHT | 0.906 |
| REHT | ≤ 0.2 |
| RMHP | ≤ 0.2 |
| RMHH | 0.274 |
| RHHT | 0.869 |
| RHHP | ≤ 0.2 |
| RMHT | 0.946 |
| RPHT | ≤ 0.2 |
| RGFW | ≤ 0.2 |
| HQMY | ≤ 0.2 |
| VSHP | ≤ 0.2 |
| WWRR | ≤ 0.2 |
| RVEY | 0.353 |
| LLVS | ≤ 0.2 |
| PHSW | ≤ 0.2 |

| Variant | one-hybrid fitness for binding parS DNA |
| --- | --- |
| HGMV | ≤ 0.2 |
| SLSC | ≤ 0.2 |
| PKWC | ≤ 0.2 |
| SQSD | ≤ 0.2 |
| HHCS | ≤ 0.2 |
| CACK | ≤ 0.2 |
| TVNL | ≤ 0.2 |
| YQLS | ≤ 0.2 |
| RTHT | 0.908 |
| RTHK | ≤ 0.2 |
| RSHD | ≤ 0.2 |
| RTHM | 0.317 |
| RSHT | 0.876 |
| RSHN | 0.412 |
| PPLK | ≤ 0.2 |
| HGKG | ≤ 0.2 |
| TTRW | ≤ 0.2 |
| YNRL | ≤ 0.2 |
| YMLS | ≤ 0.2 |
| RSKQ | ≤ 0.2 |
| RCKG | 0.89 |
| RPKG | ≤ 0.2 |
| RSKR | ≤ 0.2 |
| RDKG | 0.274 |

| Variant | one-hybrid fitness for binding parS DNA |
| --- | --- |
| RSKG | 0.944 |
| NLKV | ≤ 0.2 |
| YAAA | ≤ 0.2 |
| TCWR | ≤ 0.2 |
| WDTT | ≤ 0.2 |
| VAYM | ≤ 0.2 |
| AACS | ≤ 0.2 |
| GVIV | ≤ 0.2 |
| RGAS | 0.734 |
| RGFH | ≤ 0.2 |
| RGAD | ≤ 0.2 |
| RGAH | ≤ 0.2 |
| RGFD | ≤ 0.2 |
| RGFS | 0.584 |
| QGMN | ≤ 0.2 |
| VPQV | ≤ 0.2 |
| SYEL | ≤ 0.2 |
| RWYH | ≤ 0.2 |
| RWIS | 0.609 |
| RWYS | 0.803 |
| RWYN | 0.223 |
| RWID | ≤ 0.2 |
| RWSP | ≤ 0.2 |
| RWWS | 0.644 |

| Variant | one-hybrid fitness for binding parS DNA |
| --- | --- |
| RWWF | ≤ 0.2 |
| RWWN | ≤ 0.2 |
| RWSS | 0.912 |
| RWSH | ≤ 0.2 |
| RWPS | 0.444 |
| STYW | ≤ 0.2 |
| GPTL | ≤ 0.2 |
| TSHS | ≤ 0.2 |
| QPMV | ≤ 0.2 |
| PMGR | ≤ 0.2 |
| YPVG | ≤ 0.2 |
| LLPR | ≤ 0.2 |
| RWGP | ≤ 0.2 |
| RWGS | 0.68 |
| RWLS | 0.8 |
| RWND | ≤ 0.2 |
| RWHN | 0.301 |
| RWGH | ≤ 0.2 |
| RWHD | ≤ 0.2 |
| RWHS | 0.894 |
| RWLN | 0.313 |
| RWNH | ≤ 0.2 |
| RWLH | ≤ 0.2 |
| RWNS | 0.926 |

| Variant | one-hybrid fitness for binding parS DNA |
| --- | --- |
| PKTI | ≤ 0.2 |
| VLLV | ≤ 0.2 |
| HQHT | ≤ 0.2 |
| AWSC | ≤ 0.2 |
| PQNR | ≤ 0.2 |
| MNVS | ≤ 0.2 |
| TRQG | ≤ 0.2 |
| HPNK | ≤ 0.2 |
| VARE | ≤ 0.2 |
| RWQS | 0.868 |
| RWCS | 0.756 |
| RWQP | ≤ 0.2 |
| RWCN | ≤ 0.2 |
| RWRS | 0.955 |
| RWRP | ≤ 0.2 |
| RWDN | ≤ 0.2 |
| RWRN | 0.401 |
| RWDP | ≤ 0.2 |
| RWCP | ≤ 0.2 |
| RWDS | 0.76 |
| RWQH | ≤ 0.2 |
| CKLV | ≤ 0.2 |
| MLGM | ≤ 0.2 |
| PIWC | ≤ 0.2 |

| Variant | one-hybrid fitness for binding parS DNA |
| --- | --- |
| MSNM | ≤ 0.2 |
| WLDE | ≤ 0.2 |
| RPVA | ≤ 0.2 |
| RGVA | ≤ 0.2 |
| RSVA | 0.515 |
| RCVA | 0.581 |
| REVA | ≤ 0.2 |
| SKAI | ≤ 0.2 |
| SIHL | ≤ 0.2 |
| MVSE | ≤ 0.2 |
| GMRV | ≤ 0.2 |
| ETNG | ≤ 0.2 |
| CGAE | ≤ 0.2 |
| RSKH | 0.274 |
| RSKD | ≤ 0.2 |
| RSKS | 0.883 |
| RCKD | ≤ 0.2 |
| RCKS | 0.836 |
| RPKS | ≤ 0.2 |
| AQTD | ≤ 0.2 |
| DWLL | ≤ 0.2 |
| YIPE | ≤ 0.2 |
| CIRT | ≤ 0.2 |
| PNRV | ≤ 0.2 |

| Variant | one-hybrid fitness for binding parS DNA |
| --- | --- |
| RGYC | 0.527 |
| RGCF | ≤ 0.2 |
| RGLR | ≤ 0.2 |
| RGLM | ≤ 0.2 |
| RGPC | 0.217 |
| RGVC | 0.445 |
| RGLC | 0.537 |
| RGIC | 0.422 |
| RGCC | 0.534 |
| RGCK | ≤ 0.2 |
| RGKH | ≤ 0.2 |
| RGKC | 0.833 |
| ESDG | ≤ 0.2 |
| QSSQ | ≤ 0.2 |
| TSPP | ≤ 0.2 |
| RRPY | 0.315 |
| GLPL | ≤ 0.2 |
| LLVN | ≤ 0.2 |
| YATP | ≤ 0.2 |
| THMC | ≤ 0.2 |
| ASRN | ≤ 0.2 |
| HKPA | ≤ 0.2 |
| RGAC | 0.584 |
| RGHY | ≤ 0.2 |

| Variant | one-hybrid fitness for binding parS DNA |
| --- | --- |
| RGDC | 0.467 |
| RGWC | 0.504 |
| RGEC | 0.449 |
| RGRC | 0.798 |
| RGHR | ≤ 0.2 |
| RGNN | 0.321 |
| RGHC | 0.59 |
| RGFC | 0.454 |
| RGNC | 0.716 |
| RGAQ | ≤ 0.2 |
| SREL | ≤ 0.2 |
| FTNN | ≤ 0.2 |
| MTRS | ≤ 0.2 |
| DMPV | ≤ 0.2 |
| RDMM | ≤ 0.2 |
| LDNS | ≤ 0.2 |
| QVVM | ≤ 0.2 |
| RGGM | ≤ 0.2 |
| RGQF | ≤ 0.2 |
| RGSC | 0.672 |
| RGSF | ≤ 0.2 |
| RGQK | ≤ 0.2 |
| RGQC | 0.649 |
| RGGR | ≤ 0.2 |

| Variant | one-hybrid fitness for binding parS DNA |
| --- | --- |
| RGSK | ≤ 0.2 |
| RGGC | 0.594 |
| AAYP | ≤ 0.2 |
| DGHR | ≤ 0.2 |
| WKKW | 0.229 |
| LCSR | ≤ 0.2 |
| YTPT | ≤ 0.2 |
| AYYS | ≤ 0.2 |
| SYRV | ≤ 0.2 |
| VSYR | ≤ 0.2 |
| NTNS | ≤ 0.2 |
| NALA | ≤ 0.2 |
| DTLA | ≤ 0.2 |
| RMLA | 0.609 |
| RTLA | 0.595 |
| RWLA | 0.384 |
| RCLA | 0.609 |
| RALA | 0.612 |
| RPLA | ≤ 0.2 |
| NMLA | ≤ 0.2 |
| NTLA | ≤ 0.2 |
| PNHR | ≤ 0.2 |
| LLEW | ≤ 0.2 |
| GIRG | ≤ 0.2 |

| Variant | one-hybrid fitness for binding parS DNA |
| --- | --- |
| DQFS | ≤ 0.2 |
| PYSY | ≤ 0.2 |
| GART | ≤ 0.2 |
| NSRV | ≤ 0.2 |
| IMIV | ≤ 0.2 |
| ICQC | ≤ 0.2 |
| RDLA | ≤ 0.2 |
| DFLA | ≤ 0.2 |
| RNLA | 0.452 |
| RLLA | 0.605 |
| DLLA | ≤ 0.2 |
| DHLA | ≤ 0.2 |
| RHLA | 0.533 |
| SFLA | ≤ 0.2 |
| NHLA | ≤ 0.2 |
| RFLA | 0.533 |
| RSLA | 0.591 |
| RELA | ≤ 0.2 |
| YYAL | ≤ 0.2 |
| HRNR | ≤ 0.2 |
| VLTI | ≤ 0.2 |
| QANF | ≤ 0.2 |
| MFMS | ≤ 0.2 |
| QQVT | ≤ 0.2 |

| Variant | one-hybrid fitness for binding parS DNA |
| --- | --- |
| TCGR | ≤ 0.2 |
| KIYR | ≤ 0.2 |
| FHCT | ≤ 0.2 |
| NRQF | ≤ 0.2 |
| THLI | ≤ 0.2 |
| RMEQ | ≤ 0.2 |
| QDTM | ≤ 0.2 |
| VKRS | ≤ 0.2 |
| HTGH | ≤ 0.2 |
| RADH | ≤ 0.2 |
| RANP | ≤ 0.2 |
| RADP | ≤ 0.2 |
| RADS | 0.966 |
| RANS | 0.96 |
| RANH | ≤ 0.2 |
| YHVS | ≤ 0.2 |
| SKAT | ≤ 0.2 |
| RCTR | ≤ 0.2 |

— a collection of fitness landscapes (doi:10.1016/j.celrep.2020.107928)
